Results as given in PubChem BioAssay AID651564 (Sanford-Burnham Center for Chemical Genomics, 2012).
Some of the results follow. Calls of active or inactive are those of the source. No stated cut-off is given here; in the data, active means IC50 below about 80 µM; inactive means the rest.

Test: fluorescent counter-screen in isolated mitochondria, dose response, counter-screen for MPTP inhibitor project, biochemical, fluorescence, uHTS hits (AID 651564)
Details: isolated mitochondria counterscreen, fluorescence read-out

Row | SMILES | IC50
1 | CCNCCC(=O)N1c2ccccc2Sc2ccc(NC(=O)OCC)cc21 | > 80 µM (inactive)
2 | CCOC(=O)c1c(NC(=O)CSc2cn(CC)c3ccccc23)sc2c1CCC2 | > 80 µM (inactive)
3 | Fc1ccc(N2N=C(c3cccs3)CC2c2ccco2)c(F)c1 (stereo not given) | > 80 µM (inactive)
4 | Clc1ccc(-c2cc(C3CCNCC3)[nH]n2)c(Cl)c1 | > 80 µM (inactive)
5 | N=c1n(Cc2ccc(Cl)cc2)c2ccccc2n1CC(O)c1ccco1 (stereo not given) | 13.1 µM (active)
6 | CN1CCC[C@@H]1CCO[C@](C)(c1ccccc1)c1ccc(Cl)cc1 | > 80 µM (inactive)
7 | CCCCCCCCCCCCN1C(=O)CSC1c1cccnc1 (stereo not given) | 12 µM (active)
8 | COCCn1c(CN2CCC(Cc3ccccc3)CC2)nc2c1c(=O)n(C)c(=O)n2C | 5.73 µM (active)
9 | NC(N)=N/N=C/c1ccc(Cl)c([N+](=O)[O-])c1 | 71.5 µM (active)
10 | O=C(COC(=O)c1ccccc1NC(=O)c1ccco1)Nc1ccc2c(c1)OC(F)(F)O2 | 10.7 µM (active)
11 | COc1ccc2sc(N(CCCN(C)C)C(=O)c3ccc(S(=O)(=O)N(C)C4CCCCC4)cc3)nc2c1 | 66.5 µM (active)
12 | CN(C)Cc1ccc(F)cc1Sc1cc(Cl)ccc1Cl | 69.1 µM (active)
13 | CCCCOC(=O)CNc1nnc(SCC(=O)OCC)[nH]c1=O | > 80 µM (inactive)
14 | CCCc1[nH]nc2c1C(c1c(C)nn(-c3ccccc3)c1Cl)C(C#N)=C(N)O2 (stereo not given) | > 80 µM (inactive)
15 | O=C(NC1CCN(Cc2ccccc2)CC1)c1cc(Br)c(Br)[nH]1 | > 80 µM (inactive)
